Screening data: PubChem BioAssay, National Center for Advancing Translational Sciences (NCATS)
In the library only some 6% were active in any assay of this set; here they are far more common.
D1 antagonist = Antagonist of Human D 1 Dopamine Receptor: qHTS | D(1A) dopamine receptor (Homo sapiens), P21728 | activity change, negative = inhibition, % at 10 µM | 3.2% of 360,000 active | AID 504652, 2011 | HEK293 TREx D1 cells, calcium flux, dopamine EC80; active compounds read low; in the data active = activity change below about -30%; note: % is set by controls: 0 for no effect and ±100 for the full control effect
Target sequence (P21728 whole entry, looked up): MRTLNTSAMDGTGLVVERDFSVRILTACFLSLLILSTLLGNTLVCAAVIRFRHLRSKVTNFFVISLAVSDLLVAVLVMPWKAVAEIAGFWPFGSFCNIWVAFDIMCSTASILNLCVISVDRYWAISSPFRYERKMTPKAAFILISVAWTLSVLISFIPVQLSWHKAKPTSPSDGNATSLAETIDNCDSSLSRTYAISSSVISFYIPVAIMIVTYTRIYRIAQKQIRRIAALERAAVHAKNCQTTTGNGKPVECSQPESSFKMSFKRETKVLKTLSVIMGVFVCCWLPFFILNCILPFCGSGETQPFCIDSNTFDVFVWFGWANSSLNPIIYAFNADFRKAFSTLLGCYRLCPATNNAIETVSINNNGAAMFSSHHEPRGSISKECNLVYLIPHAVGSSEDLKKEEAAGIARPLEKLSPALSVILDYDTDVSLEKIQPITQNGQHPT
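HEK293 T-REx cells expressing inducible, force-coupled D1 receptor; no-wash Ca dye, 30–90 min RT. Cmpd → 180 s read at 1 Hz → EC80 DA → 180 s read.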
D1 PAM = Potentiators of Human D1 Dopamine Receptor: qHTS; HEK293 TREx D1 cells, calcium flux, dopamine EC20 potentiation; potentiation, % at 10 µM; 0.036% of 360,000 active; in the data active = potentiation above about 30%; note: 0% is about no effect
DRD3 agonist = qHTS of D3 Dopamine Receptor Agonist: qHTS; D(3) dopamine receptor (Homo sapiens), P35462; D3R DiscoveRx beta-arrestin cells, luminescence, 90 min; max activation, %; 0.58% of 410,000 active; AID 652048, 2013; in the data active = max activation above about 30%; note: 0% is about no effect
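Cells at 1500/well, incubated overnight, then treated with pinned compounds (dopamine as control) for 90 min at 37 degrees C. DiscoveRx reagent added for 30 - 60 minutes at room temperature; luminescence read.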
D1 ag = Allosteric Agonists of the Human D1 Dopamine Receptor: qHTS | activation, % at 2 µM | 1% of 360,000 active | HEK293 T-REx D1 cells, calcium flux, agonist mode; in the data active = activation above about 30%; note: 0% is about no effect
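Agonism was scored from calcium flux recorded over 180 s (1 read/s) after pintool compound addition, following a 10-cycle baseline. Cells were inducible force-coupled HEK293 TREx D1, plated overnight at 30 C and loaded with no-wash calcium dye.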
DRD3 antagonist = qHTS of D3 Dopamine Receptor Antagonist: qHTS; D(3) dopamine receptor (Homo sapiens), P35462; D3R cells, DiscoveRx beta-arrestin luminescence, antagonist mode; active compounds read low; max response, negative = inhibition, %; 2.5% of 360,000 active; AID 652054, 2013; in the data active = max response below about -50%; inconclusive = no clear call, values can overlap the other calls; note: % is set by controls: 0 for no effect and ±100 for the full control effect
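Cells expressing the human receptor were seeded at 1500 cells/well, incubated overnight at 37 degrees C in 5% CO2, then exposed to library compounds with dopamine controls for 90 minutes at 37 degrees C before luminescent detection.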
The depositor's hits bear a star; u = inconclusive; x = no result given; ! = a repeat was not active.

SMILES	D1 antagonist	D1 PAM	DRD3 agonist	D1 ag	DRD3 antagonist
Cc1ccc(Nc2cc(C)c(C#N)c3nc4ccccc4n23)cc1Cl	1	-1	-4	6	x
COCCCN=C1NN=C(c2cc(C)n(-c3ccccc3F)c2C)CS1	-32*	5	-13	33*	u
CC(C)CC(=O)Nc1c2c(nn1-c1cccc(Cl)c1)CS(=O)C2 (centres undefined)	-33*	8	-1	2	12
O=C(Nc1ccc2c(c1)oc1ccccc12)c1cccnc1	-55*	-12	0	3	32
O=S(=O)(c1ccccc1)N1CCCN(S(=O)(=O)c2ccccc2)CC1	-45*	4	6	14	4
O=C(c1cc2cc(F)ccc2[nH]1)N1CCc2ccccc2C1	-19	-2	-2	-1	-7
CCn1c(-c2ccccc2)c[nH]c1=S	-11	-3	3	4	-8
COc1ccccc1-c1cc2nc(C)c(CCC(=O)NCc3ccco3)c(C)n2n1	4	-10	2	2	-8
Cc1c(O)ccc(-c2[nH]ncc2-c2nc3ccccc3s2)c1O	-43*	-10	-1	7	-10
O=C1NC[C@H](c2ccccc2)OC(=O)[C@@H](Cc2ccc(F)cc2)CC/C=C/C[C@H]1CC(=O)N(CCO)Cc1ccccc1	x	x	-6	x	19
Cc1cc(C)cc(NC(=O)c2cc(S(=O)(=O)N3CCCCCC3)cn2C)c1	19	2	5	2	x
COc1ccc(C(C(=O)NCC2CCCO2)N(C(=O)CNC(=O)c2cccs2)c2ccc(C)cc2)cc1OC (centres undefined)	8	2	5	4	-6
O=C(c1ccc([N+](=O)[O-])cc1[N+](=O)[O-])N1CCc2ccccc21	-11	0	-13	2	-51*
Cc1ccn(CC(=O)N2CCCC(N3CCN(c4cccc(Cl)c4)CC3)C2)n1 (centres undefined)	-11	-3	3	-1	-2
CN(C)/C=C/c1oc2ccc(O)cc2c1[N+](=O)[O-]	3	5	-6	0	-52*
CCC(CC)C(=O)Nc1ccc(C(=O)OCc2cc(=O)n3nc(C4CC4)sc3n2)cc1	5	0	27	-1	x
Cc1ccc(C2CC(=O)Nc3cc4c(cc32)OCCO4)cc1 (centres undefined)	2	2	-4	32*	x
Cc1cccc(C)c1OCC(O)CN1CCN(c2ccccn2)CC1 (centres undefined)	-19	-11	59*	4	11
Cc1ccc(C(C)C)c(OCC(=O)Nc2c(C(=O)c3ccc(F)cc3)oc3ccccc23)c1	0	0	4	1	x
COc1cc(NC(=O)Cn2c(=O)n(Cc3ccccc3OC)c(=O)c3cccnc32)cc(OC)c1	18	-2	-15	9	x
O=C(c1ccc2c(c1)OCO2)C1CCCN(C2CCN(CCc3ccccc3)CC2)C1 (centres undefined)	-32*	-5	-26	16	-84*
CCN(CC)CCC(c1ccc(N(C)C)cc1)c1c(OC)cc(OC)c2c(-c3ccccc3)cc(=O)oc12 (centres undefined)	-47*	-5	-10	39*	-8
O=C(COc1ccc(/C=N/NC(=O)c2ccncc2)cc1)Nc1cccc([N+](=O)[O-])c1	-32*	-9	-16	0	u
Fc1ccccc1-c1nc(NCc2ccco2)c2ccccc2n1	-9	-5	-6	3	-21
O=C1CC(NS(=O)(=O)c2ccccc2F)CN1c1ccc2c(c1)OCCO2 (centres undefined)	-16	2	3	2	-4
SMILES	D1 antagonist	D1 PAM	DRD3 agonist	D1 ag	DRD3 antagonist
COc1ccccc1CCNC(=O)Cc1c(C)c2c(cc(C)c3c(C)coc32)oc1=O	-14	2	-8	1	x
Cc1cc(OCC(=O)Nc2cnn(CCCC(=O)O)c2)ccc1Cl	24	-2	-12	5	-15
O=c1[nH]c(CN2CCN(Cc3ccccc3)CC2)nc2scc(-c3ccccc3)c12	-6	10	-41	7	-82*
O=C(C[C@H]1C/C=C\CC[C@H](Cc2ccc(F)cc2)C(=O)OCCNC1=O)NCCO	x	x	5	x	-29
COCC(=O)N1CCCC(CNS(=O)(=O)c2ccc(OC)cc2)C1 (centres undefined)	4	-6	0	1	-17
CCOC(=O)C(CCCCOc1cccc(CC)c1)C(=O)OCC	1	-4	10	5	-18
C=CCN1C(=Nc2cccnc2)SCC1(O)c1ccc(C)cc1 (centres undefined)	-56*	-14	x	19	x
CN1CCN(C2CN(Cc3cn(Cc4cccc(C(F)(F)F)c4)nn3)S(=O)(=O)C2)CC1 (centres undefined)	x	x	-2	x	-51*
CCCn1cc(CN2CCCC(C(=O)c3ccc4c(c3)OCO4)C2)c(C)n1 (centres undefined)	14	-6	-21	6	-53*
Cc1ccc(C(NC(=O)C2CCN(Cc3ccc(Cl)c(Cl)c3)CC2)c2ccccn2)cc1 (centres undefined)	x	x	-14	x	-1
Cc1ccc(CCNC(=O)c2sc3nc4n(c(=O)c3c2C)CCC4)cc1	-20	-1	0	1	4
CCSc1nc(=O)n(-c2ccccc2)c(C)c1C(C)=O	0	-4	-9	2	u
Cc1ccc(C(=O)NC(=S)NNC(=O)c2ccccc2O)cc1	-16	-1	11	55*	71
N#CC(C#N)=C(Nc1ccc(F)cc1)SCc1cccc(F)c1	-44*	-12	1	34*	3
COC(/C=C/Nc1ccc(OC)cc1)=C(C#N)C#N	-10	-3	2	1	15
Cc1ccc2cc(CCNS(=O)(=O)c3ccc(Cl)cc3)c(=O)[nH]c2c1C	-37*	-6	21	-2	7
CSCC(C)N1CCC(n2nccc2NC(=O)CCCc2ccccc2)CC1 (centres undefined)	2	1	-7	7	1
CC(=O)NC(=O)COC(=O)/C=C/c1c(C)nn(Cc2c(Cl)cccc2Cl)c1Cl	x	1	2	-2	-56*
CCN1C/C(=C/c2ccc(N3CCOCC3)cc2)C(=O)/C(=C/c2ccc(N3CCOCC3)cc2)C1	5	-6	2	88*	3
Cn1c(=O)[nH]c(=O)c2c1nc(Br)n2CCOc1ccccc1	1	-2	4	4	-53*
N#Cc1ccc(S(=O)(=O)N2CCCN(c3ccc(C(F)(F)F)cn3)CC2)cc1	-36*	-4	13	3	-1
COCC(C)N1CCC(Oc2cccc(C(=O)NCCc3ccccc3)c2)CC1 (centres undefined)	-39*	-12	-11	13	-9
COc1ccc(-c2nnn(CCC(=O)O)n2)cc1	x	-2	-30	1	19
O=c1ccc(-c2ccc(S(=O)(=O)NCC3CCN(Cc4ccccc4F)CC3)s2)n[nH]1	-13	-7	1	3	-2
COCCOc1cc2ncnc(N3CCC(C(=O)O)CC3)c2cc1OCCOC	3	6	10	2	6
